Assay results published in the supplement of paper PMC9694430.
“And” between values parts separate entries of the source, which are not always exact repeats. Identical values can stand only once.

What was measured:
Test in all cases: thermal shift delta Tm vs DMSO control; higher = stronger stabilization (binding)
Conditions in all cases: 12.5 µM; protein concentration 2 µM
[1] = system: LOC_OS01G57100-cb003
In short: (§1)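 Heating from 25°C to 95°C at 0.05°C/s, fluorescence was recorded for 19.5 μl wells of 2 μM E. coli-expressed, purified rice kinase domain in 100 mM potassium phosphate pH 7.5, 150 mM NaCl, 10% glycerol and 5 × SYPRO Orange with compound in DMSO. Boltzmann fits gave melting temperatures for this differential scanning fluorimetry assay. The shift reported is the mean of three replicates against the DMSO-only protein.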

[2] = system: LOC_OS01G60330-cb001
In short: as §1

[3] = system: LOC_OS01G60700-cb002
In short: as §1

[4] = system: LOC_OS01G63280-cb003
In short: as §1

[5] = system: LOC_OS01G67340-cb003
In short: as §1

[6] = system: LOC_OS01G70970-cb002
In short: as §1

[7] = system: LOC_OS02G07810-cb001
In short: as §1

[8] = system: LOC_OS02G08530-cb003
In short: as §1

[9] = system: LOC_OS02G14120-cb001
In short: as §1

[10] = system: LOC_OS02G17970-cb001
In short: as §1

[11] = system: LOC_OS02G45750-cb003
In short: as §1

[12] = system: LOC_OS02G54510-cb004
In short: as §1

[13] = system: LOC_OS03G04050-cb001
In short: as §1

[14] = system: LOC_OS03G12390-cb001
In short: as §1

[15] = system: LOC_OS03G27990-cb004
In short: as §1

[16] = system: LOC_OS03G50450-cb001
In short: as §1

[17] = system: LOC_OS03G50810-cb003
In short: as §1

[18] = system: LOC_OS04G35114-cb001
In short: as §1

[19] = system: T1, LOC_OS04G38480-cb003
T1 sequence (whole entry): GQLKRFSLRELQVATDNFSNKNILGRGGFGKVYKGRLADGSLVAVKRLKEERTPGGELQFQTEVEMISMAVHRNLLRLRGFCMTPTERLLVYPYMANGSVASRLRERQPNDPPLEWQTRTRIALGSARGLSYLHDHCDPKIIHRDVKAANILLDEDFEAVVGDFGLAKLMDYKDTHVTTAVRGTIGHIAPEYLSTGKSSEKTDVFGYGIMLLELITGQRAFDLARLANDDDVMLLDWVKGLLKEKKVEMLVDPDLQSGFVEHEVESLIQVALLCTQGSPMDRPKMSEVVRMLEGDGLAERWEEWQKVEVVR
In short: as §1

[20] = system: T2, LOC_OS04G41100-cb001
T2 sequence (whole entry): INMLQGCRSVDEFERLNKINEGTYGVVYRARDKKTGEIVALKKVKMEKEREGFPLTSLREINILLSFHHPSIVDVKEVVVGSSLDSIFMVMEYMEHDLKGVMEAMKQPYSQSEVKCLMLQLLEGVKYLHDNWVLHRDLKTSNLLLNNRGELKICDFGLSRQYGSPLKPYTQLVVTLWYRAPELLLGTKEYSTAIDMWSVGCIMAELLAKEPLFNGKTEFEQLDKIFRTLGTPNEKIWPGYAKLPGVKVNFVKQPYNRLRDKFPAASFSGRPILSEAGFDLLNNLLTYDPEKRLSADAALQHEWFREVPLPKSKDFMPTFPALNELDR
In short: as §1
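Further: purified Escherichia coli-expressed rice kinase domain construct.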

Structure (SMILES)	thermal shift delta Tm [1]	thermal shift delta Tm [2]	thermal shift delta Tm [3]	thermal shift delta Tm [4]	thermal shift delta Tm [5]	thermal shift delta Tm [6]	thermal shift delta Tm [7]	thermal shift delta Tm [8]	thermal shift delta Tm [9]	thermal shift delta Tm [10]	thermal shift delta Tm [11]	thermal shift delta Tm [12]	thermal shift delta Tm [13]	thermal shift delta Tm [14]	thermal shift delta Tm [15]	thermal shift delta Tm [16]	thermal shift delta Tm [17]	thermal shift delta Tm [18]	thermal shift delta Tm [19]	thermal shift delta Tm [20]
Cc1cc2c(F)c(Oc3ncnn4cc(OC[C@@H](C)OC(=O)[C@H](C)N)c(C)c34)ccc2[nH]1	2.01 °C	2.03 °C	1.53 °C	0.53 °C	0.06 °C	0.49 °C	0.41 °C	0.78 °C	0.99 °C	0.23 °C	1.3 °C	-0.11 °C	0.25 °C	-0.23 °C	1.72 °C	-0.29 °C	0.18 °C	5.17 °C	0.59 °C	0.68 °C
C[C@@H](N)[C@H]1CC[C@H](C(=O)Nc2ccncc2)CC1	0.49 °C	1.12 °C	1.12 °C	0.48 °C	0.04 °C	0.52 °C	0.9 °C	0.85 °C	0.71 °C	0.32 °C	0.42 °C	-0.03 °C	0.29 °C	0.52 °C	0.09 °C	0.25 °C	0.21 °C	0.03 °C	1.42 °C	0.81 °C
Cc1cc(CN2CCN(c3c(Br)cnc4nc(-c5ccc(N6CCN(C)CC6)cc5)[nH]c34)CC2)no1	0.54 °C	3.22 °C	0.17 °C	0.23 °C	1.36 °C	1.3 °C	0.7 °C	0.33 °C	4.66 °C	0.14 °C	11.1 °C	0.56 °C	0.42 °C	2.08 °C	1.47 °C	4.97 °C	4 °C	3.09 °C	2.28 °C	0.48 °C
COc1cc(N2CCC(N(C)C)CC2)ccc1Nc1ncc(Cl)c(Nc2ccccc2P(C)(C)=O)n1	4.55 °C	0.43 °C	0.89 °C	0.32 °C	1.45 °C	4.81 °C	0.65 °C	5.8 °C	10.2 °C	0.5 °C	2.58 °C	0.23 °C	0.53 °C	10.9 °C	2.49 °C	0.35 °C	5.58 °C	4.67 °C	3.65 °C	0.61 °C
COc1ccc(-c2ccc3ncc4c(c3c2)n(-c2ccc(N3CCNCC3)c(C(F)(F)F)c2)c(=O)n4C)cn1	1.82 °C	0.66 °C	0.68 °C	0.17 °C	1.43 °C	0.41 °C	1.67 °C	2.04 °C	8.11 °C	0.58 °C	1.22 °C	0.44 °C	0.36 °C	-0.28 °C	0.61 °C	0.72 °C	2.17 °C	7.13 °C	1.98 °C	0.01 °C
COc1cc(Nc2ncc(F)c(Nc3ccc4c(n3)N(COP(=O)(O)O)C(=O)C(C)(C)O4)n2)cc(OC)c1OC [R788 (Fostamatinib) Disodium]	1.79 °C	1.17 °C	1.17 °C	1.12 °C	0.57 °C	1.43 °C	0.47 °C	0.82 °C	5.05 °C	1.55 °C	2.5 °C	0.47 °C	0.33 °C	1.17 °C	1.08 °C	7.52 °C	2.27 °C	2.02 °C	2.06 °C	0.34 °C
CC(=O)c1c(C)c2cnc(Nc3ccc(N4CCNCC4)cn3)nc2n(C2CCCC2)c1=O	-0.7 °C	1.73 °C	0.15 °C	-0.12 °C	1.56 °C	0.58 °C	-0.42 °C	1.29 °C	4.13 °C	0.68 °C	6.05 °C	0.3 °C	0.22 °C	5.44 °C	2.08 °C	0.53 °C	2.97 °C	3.19 °C	1.9 °C	1.04 °C
c1cncc(CN2CCC(n3ncc4c(N5CCOCC5)nc(-c5ccc6[nH]ccc6c5)nc43)CC2)c1	2.55 °C	0.61 °C	0.71 °C	0.09 °C	-0.04 °C	0.4 °C	0.62 °C	0.57 °C	0.15 °C	0.27 °C	0.03 °C	-0.13 °C	0.22 °C	-0.05 °C	0.01 °C	0.14 °C	0.65 °C	0.3 °C	0.67 °C	0.58 °C
CN1CCC(COc2cnc(-c3cccc(Cn4nc(-c5cccc(C#N)c5)ccc4=O)c3)nc2)CC1	0.71 °C	0.27 °C	0.62 °C	-0.13 °C	-0.02 °C	0.15 °C	0.34 °C	0.12 °C	0.1 °C	0.24 °C	-0.03 °C	-0.06 °C	0.23 °C	-0.02 °C	0.03 °C	0.11 °C	0.09 °C	1.33 °C	0.26 °C	0.35 °C
CNc1nc(-c2ccc3c(N)n[nH]c3c2)cc(N2C[C@@H](C(=O)NC3CCCCC3)CC[C@H]2C)n1	2.04 °C	0.28 °C	2.12 °C	0.81 °C	-0.04 °C	0.71 °C	1.63 °C	1.27 °C	0.75 °C	1.01 °C	0.45 °C	0.92 °C	0.58 °C	0.25 °C	0.2 °C	0.38 °C	0.87 °C	0.5 °C	1.14 °C	0.66 °C
Oc1ccc(-c2nc(-c3ccc(F)cc3)c(-c3ccncc3)[nH]2)cc1	1.5 °C	0.98 °C	2.02 °C	0.47 °C	-0.26 °C	0.63 °C	1.96 °C	1.58 °C	0.99 °C	1.05 °C	0.9 °C	1.58 °C	0.9 °C	0.88 °C	0.55 °C	0.44 °C	0.55 °C	2.01 °C	1.53 °C	1.35 °C
Cc1c[nH]c(/C=C2\C(=O)Nc3ccccc32)c1CCC(=O)O	0.49 °C	11.5 °C	0.67 °C	0.07 °C	3.1 °C	5.88 °C	-0.06 °C	3.9 °C	1.56 °C	0.22 °C	2.76 °C	0.94 °C	0.06 °C	8 °C	0.79 °C	4.67 °C	2.36 °C	8.73 °C	3.46 °C	0.43 °C
O=C(NC1CCNCC1)c1n[nH]cc1NC(=O)c1c(Cl)cccc1Cl	0.75 °C and 1.2 °C	0.78 °C and 1.25 °C	0.49 °C and 1.4 °C	0.02 °C and 0.4 °C	-0.21 °C and 0.3 °C	0.28 °C and 0.16 °C	0.48 °C and 1.2 °C	0.49 °C and 0.58 °C	-0.32 °C and 0.19 °C	0.23 °C and 1.28 °C	0.66 °C and 1.33 °C	0.11 °C and 0.36 °C	0.15 °C and 0.29 °C	0.1 °C and 0.19 °C	0.04 °C and 0.36 °C	0.11 °C and 0.36 °C	0.29 °C and 0.51 °C	0.48 °C and 0.71 °C	0.07 °C and 1.75 °C	7.15 °C and 7.57 °C
O=C(Nc1cccc(Nc2ncc(Br)c(NCCc3cnc[nH]3)n2)c1)N1CCCC1	1.45 °C	12.3 °C	0.44 °C	0.73 °C	2 °C	9.39 °C	0.15 °C	2.7 °C	10.6 °C	0.3 °C	9.57 °C	1.18 °C	0.77 °C	2.81 °C	1.73 °C	6.39 °C	5.57 °C	5.16 °C	2.86 °C	2.52 °C
CCCCCCCCCCCCCCCCCCOP(=O)([O-])OC1CC[N+](C)(C)CC1 [Perifosine (KRX-0401)]	-2.51 °C	-0.68 °C	-0.73 °C	-3.09 °C	-1.14 °C	-3.45 °C	-0.99 °C	-1.07 °C	-2.06 °C	-0.45 °C	-1.3 °C	-1.77 °C	-3.06 °C	-3.5 °C	-2.47 °C	-2.45 °C	-1.54 °C	-3.56 °C	-0.3 °C	-0.69 °C
CNCc1ccc(-c2cc(-c3nc(-c4ccc(S(=O)(=O)C(C)C)cc4)cnc3N)on2)cc1	1.41 °C	0.91 °C	1.58 °C	0.5 °C	0.06 °C	0.3 °C	2.33 °C	1.56 °C	2.23 °C	1.43 °C	2.46 °C	0.28 °C	0.32 °C	0.54 °C	0.33 °C	0.34 °C	0.97 °C	4.33 °C	1 °C	0.22 °C
Cc1ccc(-n2nc(C(C)(C)C)cc2NC(=O)Nc2ccc(OCCN3CCOCC3)c3ccccc23)cc1 [Doramapimod (BIRB 796)]	1.19 °C	1.27 °C	0.98 °C	1.11 °C	0.16 °C	0.56 °C	0.89 °C	0.89 °C	0.95 °C	0.9 °C	-1.12 °C	0.33 °C	0.33 °C	-0.03 °C	0.31 °C	0.1 °C	0.01 °C	0.68 °C	0.95 °C	0.9 °C
C=CC(=O)Nc1cc(Nc2nccc(-c3c[nH]c4ccccc34)n2)c(OC)cc1N(C)CCN(C)C	1.63 °C	0.87 °C	1.61 °C	0.65 °C	0.79 °C	0.59 °C	0.87 °C	5.01 °C	4.93 °C	1.65 °C	1.45 °C	0.35 °C	0.7 °C	5.75 °C	0.52 °C	0.87 °C	1.28 °C	4.03 °C	2.42 °C	0.37 °C
O=C(Nc1ccccc1C(=O)NC1CCCCNC1=O)c1cc2ccccc2s1 (stereo not given)	1.14 °C	1.02 °C	0.65 °C	-0.03 °C	0.41 °C	0.19 °C	0.51 °C	0.19 °C	0.18 °C	0.88 °C	0.67 °C	0.07 °C	0.19 °C	-0.24 °C	0.15 °C	0.22 °C	0.43 °C	0.94 °C	1.47 °C	0.17 °C
